# Residue numbers refer to the chain shown, from its start.
# How the values were obtained:
# Assay in all cases: yeast three-hybrid, YBZ-1, SC-Leu-His + 0.5 mM 3-AT, 4 days
# Conditions in all cases: tags: N-Gal4 AD-HA kept; label: inside an RPR1-promoter hybrid RNA with tandem MS2 sites; ssRNA
# PUM1 PUF domain R7-GCD = PUM1 PUF domain R7-GCD (Homo sapiens, UniProt Q14671 828-1176, S1079G;N1080C;E1083D)
# Method in brief: (§1)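 Repeat regions from input (SC-Leu) and selection (SC-Leu-His + 0.5 mM 3-AT) plates were PCR-amplified and Illumina-sequenced after four days of growth. The cells were strain YBZ-1 with a LexA–MS2 coat fusion and a HIS3 reporter, co-expressing Pumilio-1 PUF domain libraries and matching RNA elements from a centromeric plasmid. The interaction score is the log change in variant frequency from input to selection, taken in log2 with a pseudocount of 1 for absent variants.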
# PUM1 PUF domain R5-RQQ = PUM1 PUF domain R5-RQQ (Homo sapiens, UniProt Q14671 828-1176, C1007R;R1008Q)
# Method in brief: as §1
# PUM1 PUF domain R1-RKR = PUM1 PUF domain R1-RKR (Homo sapiens, UniProt Q14671 828-1176, S863R;R864K;Q867R)
# Method in brief: as §1
# PUM1 PUF domain R3-YRA = PUM1 PUF domain R3-YRA (Homo sapiens, UniProt Q14671 828-1176, C935Y;Q939A)
# Method in brief: as §1
# PUM1 PUF domain R8-KWN = PUM1 PUF domain R8-KWN (Homo sapiens, UniProt Q14671 828-1176, N1122K;Y1123W;Q1126N)
# Method in brief: as §1
# PUM1 PUF domain R3-DYG = PUM1 PUF domain R3-DYG (Homo sapiens, UniProt Q14671 828-1176, C935D;R936Y;Q939G)
# Method in brief: as §1
# PUM1 PUF domain R5-RYC = PUM1 PUF domain R5-RYC (Homo sapiens, UniProt Q14671 828-1176, C1007R;R1008Y;Q1011C)
# Method in brief: as §1
# PUM1 PUF domain R6-GWQ = target: T1, PUM1 PUF domain R6-GWQ (Homo sapiens, UniProt Q14671 828-1176, N1043G;Y1044W)
# T1 sequence: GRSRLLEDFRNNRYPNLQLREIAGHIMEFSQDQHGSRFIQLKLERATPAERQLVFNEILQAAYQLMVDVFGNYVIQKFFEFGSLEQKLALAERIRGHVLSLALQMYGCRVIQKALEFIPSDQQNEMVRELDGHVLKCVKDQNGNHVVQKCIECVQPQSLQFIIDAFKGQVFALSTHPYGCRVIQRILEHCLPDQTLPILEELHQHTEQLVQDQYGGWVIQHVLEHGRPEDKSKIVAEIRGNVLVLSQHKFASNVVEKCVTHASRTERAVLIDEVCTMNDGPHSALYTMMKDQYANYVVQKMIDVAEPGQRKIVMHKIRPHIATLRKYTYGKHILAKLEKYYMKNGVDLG
# Method in brief: as §1
# PUM1 PUF domain R5-TFY = PUM1 PUF domain R5-TFY (Homo sapiens, UniProt Q14671 828-1176, C1007T;R1008F;Q1011Y)
# Method in brief: as §1
# PUM1 PUF domain R6-IYE = target: T2, PUM1 PUF domain R6-IYE (Homo sapiens, UniProt Q14671 828-1176, N1043I;Q1047E)
# T2 sequence: T1 sequence with G216I, W217Y, Q220E
# Method in brief: as §1
# PUM1 PUF domain R6-LYL = target: T3, PUM1 PUF domain R6-LYL (Homo sapiens, UniProt Q14671 828-1176, N1043L;Q1047L)
# T3 sequence: T1 sequence with G216L, W217Y, Q220L
# Method in brief: as §1
# PUM1 PUF domain R4-SRN = PUM1 PUF domain R4-SRN (Homo sapiens, UniProt Q14671 828-1176, N971S;H972R;Q975N)
# Method in brief: as §1
# PUM1 PUF domain R1-KRA = PUM1 PUF domain R1-KRA (Homo sapiens, UniProt Q14671 828-1176, S863K;Q867A)
# Method in brief: as §1
# PUM1 PUF domain R7-KYF = PUM1 PUF domain R7-KYF (Homo sapiens, UniProt Q14671 828-1176, S1079K;N1080Y;E1083F)
# Method in brief: as §1
# PUM1 PUF domain R5-DRR = PUM1 PUF domain R5-DRR (Homo sapiens, UniProt Q14671 828-1176, C1007D;Q1011R)
# Method in brief: as §1
# PUM1 PUF domain R4-HHN = PUM1 PUF domain R4-HHN (Homo sapiens, UniProt Q14671 828-1176, N971H;Q975N)
# Method in brief: as §1
# PUM1 PUF domain R3-FCA = PUM1 PUF domain R3-FCA (Homo sapiens, UniProt Q14671 828-1176, C935F;R936C;Q939A)
# Method in brief: as §1
# PUM1 PUF domain R3-LRE = PUM1 PUF domain R3-LRE (Homo sapiens, UniProt Q14671 828-1176, C935L;Q939E)
# Method in brief: as §1
# PUM1 PUF domain R4-PRQ = PUM1 PUF domain R4-PRQ (Homo sapiens, UniProt Q14671 828-1176, N971P;H972R)
# Method in brief: as §1
# PUM1 PUF domain R6-EWK = target: T4, PUM1 PUF domain R6-EWK (Homo sapiens, UniProt Q14671 828-1176, N1043E;Y1044W;Q1047K)
# T4 sequence: T1 sequence with G216E, Q220K
# Method in brief: as §1
sequence,measurement,setting,value
GGCUAGAACUAGUGGAUCCCCCGGCGCCCGGCGGCUCGAGCCCGGGUAAGUUUAAAUAGUCUGCAUGCCGCCGGGCGCCAUGCCUGCAGGUCGACUCUAGAAAACAUG,binding signal,PUM1 PUF domain R7-GCD,3.51 log2 enrichment (interaction score)
GGCUAGAACUAGUGGAUCCCCCGGCGCCCGGCGGCUCGAGCCCGGGUAAGUGUGAAUAGUCUGCAUGCCGCCGGGCGCCAUGCCUGCAGGUCGACUCUAGAAAACAUG,binding signal,PUM1 PUF domain R5-RQQ,1.47 log2 enrichment (interaction score)
GGCUAGAACUAGUGGAUCCCCCGGCGCCCGGCGGCUCGAGCCCGGGUAAGUGUAAAUUGUCUGCAUGCCGCCGGGCGCCAUGCCUGCAGGUCGACUCUAGAAAACAUG,binding signal,PUM1 PUF domain R1-RKR,3.15 log2 enrichment (interaction score)
GGCUAGAACUAGUGGAUCCCCCGGCGCCCGGCGGCUCGAGCCCGGGUAAGUGUAAAUAGUCUGCAUGCCGCCGGGCGCCAUGCCUGCAGGUCGACUCUAGAAAACAUG,binding signal,PUM1 PUF domain R3-YRA,0.87 log2 enrichment (interaction score)
same,binding signal,PUM1 PUF domain R8-KWN,2.44 log2 enrichment (interaction score)
same,binding signal,PUM1 PUF domain R3-DYG,3.9 log2 enrichment (interaction score)
same,binding signal,PUM1 PUF domain R5-RYC,3.48 log2 enrichment (interaction score)
same,binding signal,PUM1 PUF domain R6-GWQ,5.78 log2 enrichment (interaction score)
same,binding signal,PUM1 PUF domain R5-TFY,2.23 log2 enrichment (interaction score)
same,binding signal,PUM1 PUF domain R6-IYE,2.5 log2 enrichment (interaction score)
same,binding signal,PUM1 PUF domain R6-LYL,2.24 log2 enrichment (interaction score)
same,binding signal,PUM1 PUF domain R4-SRN,3.38 log2 enrichment (interaction score)
GGCUAGAACUAGUGGAUCCCCCGGCGCCCGGCGGCUCGAGCCCGGGUAAGUGUAAAUCGUCUGCAUGCCGCCGGGCGCCAUGCCUGCAGGUCGACUCUAGAAAACAUG,binding signal,PUM1 PUF domain R1-RKR,3.04 log2 enrichment (interaction score)
same,binding signal,PUM1 PUF domain R1-KRA,5.03 log2 enrichment (interaction score)
GGCUAGAACUAGUGGAUCCCCCGGCGCCCGGCGGCUCGAGCCCGGGUAAGUAUAAAUAGUCUGCAUGCCGCCGGGCGCCAUGCCUGCAGGUCGACUCUAGAAAACAUG,binding signal,PUM1 PUF domain R7-KYF,3.75 log2 enrichment (interaction score)
GGCUAGAACUAGUGGAUCCCCCGGCGCCCGGCGGCUCGAGCCCGGGUAAGUGUCAAUAGUCUGCAUGCCGCCGGGCGCCAUGCCUGCAGGUCGACUCUAGAAAACAUG,binding signal,PUM1 PUF domain R5-RYC,4.73 log2 enrichment (interaction score)
same,binding signal,PUM1 PUF domain R5-RQQ,5.36 log2 enrichment (interaction score)
same,binding signal,PUM1 PUF domain R5-DRR,3.48 log2 enrichment (interaction score)
GGCUAGAACUAGUGGAUCCCCCGGCGCCCGGCGGCUCGAGCCCGGGUAAGGGUAAAUAGUCUGCAUGCCGCCGGGCGCCAUGCCUGCAGGUCGACUCUAGAAAACAUG,binding signal,PUM1 PUF domain R8-KWN,2.68 log2 enrichment (interaction score)
GGCUAGAACUAGUGGAUCCCCCGGCGCCCGGCGGCUCGAGCCCGGGUAAGUGUUAAUAGUCUGCAUGCCGCCGGGCGCCAUGCCUGCAGGUCGACUCUAGAAAACAUG,binding signal,PUM1 PUF domain R5-RYC,4.89 log2 enrichment (interaction score)
same,binding signal,PUM1 PUF domain R5-RQQ,5.69 log2 enrichment (interaction score)
same,binding signal,PUM1 PUF domain R5-DRR,2.64 log2 enrichment (interaction score)
GGCUAGAACUAGUGGAUCCCCCGGCGCCCGGCGGCUCGAGCCCGGGUAAGUGUAUAUAGUCUGCAUGCCGCCGGGCGCCAUGCCUGCAGGUCGACUCUAGAAAACAUG,binding signal,PUM1 PUF domain R4-HHN,6.48 log2 enrichment (interaction score)
same,binding signal,PUM1 PUF domain R4-SRN,0.7 log2 enrichment (interaction score)
GGCUAGAACUAGUGGAUCCCCCGGCGCCCGGCGGCUCGAGCCCGGGUAAGCGUAAAUAGUCUGCAUGCCGCCGGGCGCCAUGCCUGCAGGUCGACUCUAGAAAACAUG,binding signal,PUM1 PUF domain R8-KWN,2.89 log2 enrichment (interaction score)
GGCUAGAACUAGUGGAUCCCCCGGCGCCCGGCGGCUCGAGCCCGGGUAAGUGUAAUUAGUCUGCAUGCCGCCGGGCGCCAUGCCUGCAGGUCGACUCUAGAAAACAUG,binding signal,PUM1 PUF domain R3-DYG,1.49 log2 enrichment (interaction score)
GGCUAGAACUAGUGGAUCCCCCGGCGCCCGGCGGCUCGAGCCCGGGUAAGUGUAAGUAGUCUGCAUGCCGCCGGGCGCCAUGCCUGCAGGUCGACUCUAGAAAACAUG,binding signal,PUM1 PUF domain R3-YRA,5.09 log2 enrichment (interaction score)
same,binding signal,PUM1 PUF domain R3-FCA,5.61 log2 enrichment (interaction score)
same,binding signal,PUM1 PUF domain R3-LRE,3.1 log2 enrichment (interaction score)
GGCUAGAACUAGUGGAUCCCCCGGCGCCCGGCGGCUCGAGCCCGGGUAAGUCUAAAUAGUCUGCAUGCCGCCGGGCGCCAUGCCUGCAGGUCGACUCUAGAAAACAUG,binding signal,PUM1 PUF domain R7-KYF,6.02 log2 enrichment (interaction score)
GGCUAGAACUAGUGGAUCCCCCGGCGCCCGGCGGCUCGAGCCCGGGUAAGUGUACAUAGUCUGCAUGCCGCCGGGCGCCAUGCCUGCAGGUCGACUCUAGAAAACAUG,binding signal,PUM1 PUF domain R4-PRQ,3.53 log2 enrichment (interaction score)
GGCUAGAACUAGUGGAUCCCCCGGCGCCCGGCGGCUCGAGCCCGGGUAAGUGGAAAUAGUCUGCAUGCCGCCGGGCGCCAUGCCUGCAGGUCGACUCUAGAAAACAUG,binding signal,PUM1 PUF domain R6-EWK,2.84 log2 enrichment (interaction score)
GGCUAGAACUAGUGGAUCCCCCGGCGCCCGGCGGCUCGAGCCCGGGUAAGUGAAAAUAGUCUGCAUGCCGCCGGGCGCCAUGCCUGCAGGUCGACUCUAGAAAACAUG,binding signal,PUM1 PUF domain R6-LYL,3.54 log2 enrichment (interaction score)

# — article PMC8384837, “Expanding the binding specificity for RNA recognition by a PUF domain”
